PubChem BioAssay (EPA / NIEHS)
The source made the active and inactive calls. How the source made its calls: active means hit-call score of the fitted dose curve at least 0.9, where 1 is the maximum; inactive means score below 0.9.

read-out: Human Leukocyte Antigen - DR isotype (HLADR), HLA-DRA (gene 3122); assay: BSK_BE3C_HLADR: BioMAP Diversity Plus: BE3C Assay for Human Leukocyte Antigen - DR isotype (HLADR) Biomarker Activity (AID 2283032); conditions: primary human bronchial epithelial cells; actives raise or lower the signal
Description: BSK_BE3C is a cell-based, multiplexed-readout assay that uses bronchial epithelial cell, a human lung primary cell, with measurements taken at 24 hours after chemical dosing in a 96-well plate.BSK_BE3C_HLADR is an assay component measured in the BSK_BE3C assay. It measures HLA-DR antibody related to regulation of gene expression using ELISA technology.Data from the assay component BSK_BE3C_HLADR was analyzed into 1 assay endpoint. This assay endpoint, BSK_BE3C_HLADR, was analyzed with bidirectional fitting relative to DMSO as the negative control and baseline of activity. Using a type of binding reporter, gain or loss-of-signal activity can be used to understand changes in the signaling as they relate to the gene HLA-DRA. Furthermore, this assay endpoint can be referred to as a primary readout, because this assay has produced multiple assay endpoints where this one serves a signaling function. To generalize the intended target to other relatable targets, this assay endpoint is annotated to the cell adhesion molecules intended target family, where the subfamily is MHC Class II.
The levels of cell surface (or secreted, indicated by the prefix "s") biomarker endpoints were measured by ELISA. Overt cytotoxicity to cells in confluent adherent cultures (all systems other than the BT system) was assessed by measuring total protein levels using sulforhodamine B (SRB) staining in parallel cultures at the time of biomarker measurements, indicated as SRB endpoints. For proliferation assays for adherent cell types, individual cell types are cultured at sub-confluence and relative cell numbers quantified by SRB staining at time points optimized for each system (48 h: 3C and CASM3C systems; 72 h: BT and HDF3CGF systems; 96 h: SAg system). SRB was performed by staining cells with 0.1% SRB after fixation with 10% TCA and reading wells at 560 nm.Viability and proliferation of PBMC (T cells) was quantified by Alamar Blue reduction for the SAg and BT systems. For PBMC viability (referred to as PBMC Cytotoxicity within the assay endpoint names), cells were plated (75,000/well in a 96-well plate) and then chemical samples added for 1 h before addition of activators, SEB and TSST-1 (20 ng/mL final concentration each). Cells were incubated for 90 h. Then, Alamar Blue (20 uL/well) (Invitrogen, Cat DAL1100) was added for 6 h, and the plates were read with a fluorescence microplate reader at 546/580 nm (excitation/emission). For PBMC proliferation, cells were plated and activated as above but incubated for only 16 h prior to addition of Alamar Blue. Plates were read after 6 h.

outcome, inactive:
CC(C)=CCCC(C)CCO (stereo not given)
O=C1OC(=O)C2C3C=CC(C3)C12 (stereo not given)
COc1ccc(-n2nc(C(F)F)cc2-c2ccc(S(C)=O)cc2)cc1 (stereo not given)
CCCCCCCCO
O=c1[nH]c2ccc(S(=O)CCN3CCC(Cc4ccc(F)cc4)CC3)cc2o1 (stereo not given)
O=C(O)c1cccc(Oc2ccccc2)c1
Nc1ccc(Nc2ccccc2)cc1
C[C@](N)(Cc1ccc(O)c(O)c1)C(=O)O
CCCCCCCCCCCCCCCO
CCCN(C1CCN(C(=O)C2CCNCC2)CC1)[C@@H]1CCc2ccc(OC)cc2C1
CCOCCOCCOCCO
NC(=O)NO
Cn1cnc([N+](=O)[O-])c1Sc1ncnc2nc[nH]c12
CCN(C(=O)c1cc(C)cc(OC[C@H](C)Nc2ccncc2)c1)C(C)C
COCCOc1cc2cc(C(=O)NC3CCN(C(C)C)CC3)n(CC(=O)Nc3ccc(Cl)cn3)c2cn1
C=CC(=C)CCC=C(C)C
CC1(C)C(=O)N(Br)C(=O)N1Br
O=C1CCC(N2C(=O)c3ccccc3C2=O)C(=O)N1 (stereo not given)
O=C(O)CCN(C1(C(=O)NO)CCCC1)S(=O)(=O)c1ccc(Oc2ccc(F)cc2)cc1
CC[C@H]1CC[C@H](NCc2cc3c(cc2OC)[C@H]2C[C@H]2C(=O)N3C)[C@H](c2ccccc2)N1
Cc1ccc(O)cc1
Cc1ccc(S(=O)(=O)O)cc1C
CC(C)=CCC/C(C)=C/CO
Nc1cccc(N)c1
CC(C)CCCCCCCOC(=O)CCCCC(=O)OCCCCCCCC(C)C
Oc1ccc2c(c1)-c1ccccc1C2
CC[C@H]1OC(=O)[C@H](C)[C@@H](O[C@H]2C[C@@](C)(OC)[C@@H](O)[C@H](C)O2)[C@H](C)[C@@H](O[C@@H]2O[C@H](C)C[C@H](N(C)C)[C@H]2O)[C@](C)(O)C[C@@H](C)C(=O)[C@H](C)[C@@H](O)[C@]1(C)O
CN(C)c1ccc(N=NS(=O)(=O)O)cc1
CC(C)CC(C)(O)C#CC(C)(O)CC(C)C (stereo not given)
CC(C)CCO
CCn1nc(Cc2ccccc2)cc1C1CCN(C[C@H]2C[C@H](N(C)[C@@H](C(=O)O)C(C)C)C[C@@H]2c2cccc(F)c2)CC1
COCCOCCOCCOC

AC50, active:
CC[C@H](C)C(=O)O[C@H]1C[C@@H](C)C=C2C=C[C@H](C)[C@H](CC[C@@H]3C[C@@H](O)CC(=O)O3)[C@H]21 35.9 µM
CCC(C)(C)C(=O)O[C@H]1C[C@@H](C)C=C2C=C[C@H](C)[C@H](CC[C@@H]3C[C@@H](O)CC(=O)O3)[C@H]21 30.8 µM
O=C(OC[C@H]1O[C@@H](OC(=O)c2cc(O)c(O)c(OC(=O)c3cc(O)c(O)c(O)c3)c2)[C@H](OC(=O)c2cc(O)c(O)c(OC(=O)c3cc(O)c(O)c(O)c3)c2)[C@@H](OC(=O)c2cc(O)c(O)c(OC(=O)c3cc(O)c(O)c(O)c3)c2)[C@@H]1OC(=O)c1cc(O)c(O)c(OC(=O)c2cc(O)c(O)c(O)c2)c1)c1cc(O)c(O)c(OC(=O)c2cc(O)c(O)c(O)c2)c1 8.27 µM
CCOc1cccc(-n2cc(C(=O)N3CCN(c4cc(C(=O)O)c5ccccc5c4)CC3)nc2-c2ccc(C)cc2)c1 24.5 µM
CCOC(=O)COc1ccc2c(c1)CC(NCC(O)c1cccc(Cl)c1)CC2 (stereo not given) 30.3 µM
O=c1n(CC2CO2)c(=O)n(CC2CO2)c(=O)n1CC1CO1 (stereo not given) 34.7 µM
CC(C)c1cccc(C(C)C)c1N1C(=O)c2ccc(O)cc2C1=O 14 µM
CN(C)c1ccc(Cc2ccc(N(C)C)cc2)cc1 36.3 µM
